Calls of active or inactive are those of the source.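 How the source made its calls, unless noted: active means compounds that lower viability of the colon cancer cells in the luminescence readout, with no numeric limit stated; inactive means the rest.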
Columns and labels:
[1] = Wnt pathway potentiators raising nuclear beta-catenin – imaging, WNT3A-conditioned medium, mouse C2C12, NPC library, primary screen (AID 1117326; in the data active means nuclear beta-catenin stimulation mostly above about 4.2%, no sharp cut-off; inactive means mostly below about 10%; further: reference of the scale not given here); conditions: stronger effect = higher value
[2] = stimulators of insulin release from INS-1E, primary screen, cell-based, 5 mM glucose, NPC library (AID 1117329;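 active means compound raises insulin release from rat beta cells at 5 mM glucose, no numeric limit stated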; further: reference of the scale not given here); conditions: rat INS-1E insulin secretion, at 10 µM, stronger effect = higher value
[3] = growth inhibition of GSK3B-pretreated HCT116 cells – cell-based, CellTiter-Glo, 0.2 to 20 µM (AID 1117336;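 active means compounds lowering colon cancer cell viability after pretreatment blocking the GSK3B kinase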); conditions: HCT116 viability after GSK3B inhibitor, at 20 µM, stronger effect = higher value
[4] = inhibition of endothelial tube formation, primary screen, imaging, VEGF stimulated, CD31 staining, tube area, NPC library (AID 1117340;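 active means compound that reduces growth-factor-driven endothelial tube area in a mixed cell culture, no cutoff stated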); conditions: VEGF-stimulated ADSC/ECFC co-culture, at 10 µM, stronger effect = higher value
[5] = GLP1 release stimulators, primary, NCI-H716, NPC library (AID 1117341;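 active means compound raises GLP1 secretion from the human gut endocrine cells, with no numeric limit stated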; further: reference of the scale not given here); conditions: NCI-H716 cells, at 10 µM, stronger effect = higher value
[6] = HCT116 colon cancer cell growth inhibition, primary screen, CellTiter-Glo luminescence, NPC library (AID 1117342;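 active means compounds that lower survival of HCT116 colon cancer cells in the luminescence readout, no numeric limit stated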); conditions: at 20 µM (top of the series)
[7] = reduced SW480 viability measured with CellTiter-Glo, NPC library, primary (AID 1117343); conditions: CellTiter-Glo luminescence; at 20 µM (top of the series)
[8] = NPC library primary testing for decreased DLD-1 cell viability via CellTiter-Glo (AID 1117346;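 active means compounds that lower survival of DLD-1 colon cancer cells in the luminescence readout, no cutoff given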); conditions: DLD-1 viability, CellTiter-Glo luminescence; at 20 µM (top of the series)

| Structure (SMILES) | nuclear beta-catenin stimulation ([1]; at 10 µM) | nuclear beta-catenin stimulation ([1]; stimulation, at 2 µM) [%] | insulin secretion stimulation [2] | viability decrease [3] | tube area decrease [4] | GLP1 secretion stimulation [5] | inhibition of viability [6] | viability decrease (inhibition) [7] | viability decrease (inhibition) [8] |
| --- | --- | --- | --- | --- | --- | --- | --- | --- | --- |
| NC[C@@H]1O[C@H](O[C@H]2[C@H](O)[C@H](O[C@H]3[C@@H](O)[C@H](N)C[C@H](N)[C@H]3O[C@H]3O[C@H](CN)[C@H](O)[C@H](O)[C@H]3N)O[C@@H]2CO)[C@@H](N)[C@@H](O)[C@@H]1O | -0.3% (inactive) | 0.4 | 3.2% (inactive) | -8.9% (inactive) | -22.4% (inactive) | 63.5% (active) | 9% (inactive) | 31.1% (inactive) | 5% (active) |
| O=C(OC1C[C@@H]2CC3C[C@@H](C1)N2CC3=O)c1c[nH]c2ccccc12 (some centres undefined) | -1.1% (inactive) | -0.5 | 10.8% (inactive) | 4.3% (inactive) | -15.2% (inactive) | 0.9% (inactive) | 42% (inactive) | 12.6% (inactive) | 17.7% (inactive) |
| COC(=O)c1nc(Cl)c(Cl)nc1N | 15.9% (active) | 84.9 | 2.2% (inactive) | 82.2% (active) | 110% (active) | 4.1% (inactive) | 75% (active) | 132% (active) | 101% (active) |
| CC1c2ccccc2CN1NC(=O)c1ccc(Cl)c(S(N)(=O)=O)c1 (centres undefined) | 1.2% (inactive) | 4.6 | 1.65% (inactive) | 26.4% (inactive) | -9.7% (inactive) | -1.8% (inactive) | 1.4% (inactive) | -21.1% (active) | -10.8% (inactive) |
| CC(C)CCC[C@@H](C)[C@H]1CC[C@H]2[C@@H]3CC=C4C[C@@H](O)CC[C@]4(C)[C@@H]3CC[C@]12C | -0.4% (inactive) | -1 | 1% (inactive) | 26.9% (inactive) | 37.5% (inactive) | -2.1% (inactive) | 43.2% (inactive) | 52.2% (active) | 41.9% (inactive) |
| c1ccc(CNCCNCc2ccccc2)cc1 | 4% (inactive) | 4.4 | 3.4% (inactive) | -31.8% (inactive) | -24% (inactive) | 2.1% (inactive) | -6.83% (inactive) | 20% (inactive) | -22.2% (inactive) |
| CCN(CC)C(=O)[C@]1(c2ccccc2)C[C@H]1CN | -2.4% (inactive) | -0.9 | 10.5% (inactive) | -13.1% (inactive) | -15.6% (inactive) | 3.7% (inactive) | -3.6% (inactive) | 7% (inactive) | 3.4% (inactive) |
| O=C(O)CNC(=O)CNC(=O)CNC(=O)CSC(=O)c1ccccc1 | -0.8% (inactive) | -1.6 | 1.2% (inactive) | -1.9% (inactive) | -8.3% (inactive) | 4.6% (inactive) | 0.6% (inactive) | 12.5% (inactive) | 14.5% (inactive) |
| NCCCC[C@H](N)C(=O)O | 1.6% (inactive) | 2 | -2.1% (inactive) | 1.2% (inactive) | -14.1% (inactive) | -3.9% (inactive) | -2.6% (inactive) | 12.8% (inactive) | -0.6% (inactive) |
| N[C@H](Cc1c[nH]c2ccccc12)C(=O)O | 0.6% (inactive) | 1 | 2.7% (inactive) | 6.2% (inactive) | 1.5% (inactive) | -2.5% (inactive) | -1.87% (inactive) | 6.5% (inactive) | 1.8% (inactive) |
| CCN(CC)CC(=O)OCC(=O)[C@@]1(O)CC[C@H]2[C@@H]3CCC4=CC(=O)CC[C@]4(C)[C@H]3[C@@H](O)C[C@@]21C | -0.5% (inactive) | -0.8 | -0.5% (inactive) | -24.6% (inactive) | 0.8% (inactive) | 1.1% (inactive) | -15.9% (inactive) | 37.2% (inactive) | -9.9% (inactive) |
| Cc1c(C)c2c(c(C)c1OC(=O)c1cccnc1)CC[C@@](C)(CCC[C@H](C)CCC[C@H](C)CCCC(C)C)O2 | -0.1% (inactive) | -0.2 | -0.2% (inactive) | 13.1% (inactive) | -9.8% (inactive) | 5.5% (inactive) | -2.9% (inactive) | -20.2% (inactive) | -13.8% (inactive) |
| C=CCN1C(=O)C(CC(C)C)NC1=S (centres undefined) | 0% (inactive) | 0.3 | -1.4% (inactive) | -1.7% (inactive) | -6.4% (inactive) | -4% (inactive) | -4.1% (inactive) | 2.8% (active) | -17.7% (inactive) |
| Cc1[nH]cnc1-c1ccc(Cl)cc1 | 1.4% (inactive) | 1 | 0.25% (inactive) | 11.7% (inactive) | -1.2% (inactive) | 0.1% (inactive) | 17% (inactive) | -17.6% (inactive) | 3.8% (inactive) |
| CCC(=O)Nc1ccc(O)cc1 | 9.3% (inactive) | 1.9 | -2.2% (inactive) | -1% (inactive) | 16% (inactive) | 4.4% (inactive) | 12.2% (inactive) | 27% (inactive) | 14.6% (inactive) |
| CCc1cccc2c(CCO)c[nH]c12 | 1.1% (inactive) | 0.4 | 0.7% (inactive) | 12.2% (inactive) | -19.3% (inactive) | 0.1% (inactive) | -1.1% (inactive) | -18% (inactive) | -6.5% (inactive) |

— PubChem BioAssay
